{"source": "ChEMBL document CHEMBL1157539", "about": "“Thousands of chemical starting points for antimalarial lead identification” (Nature, 2010)", "format_in_all_cases": "functional", "key": {"Plasmodium falciparum [1]": {"system": "Plasmodium falciparum", "assay": "GSK_TCMDC: Inhibition of Plasmodium falciparum 3D7 in whole red blood cells, using parasite LDH activity as an index of growth. Test compounds present at 2uM"}, "Plasmodium falciparum [2]": {"system": "Plasmodium falciparum", "assay": "GSK_TCMDC: Inhibition of Plasmodium falciparum Dd2 in whole red blood cells, using parasite LDH activity as an index of growth. Test compounds present at 2uM"}, "HepG2": {"system": "HepG2", "assay": "GSK_TCMDC: Percent inhibition of human HepG2 cell line. Test compounds present at 10uM."}}, "data": [{"smiles": "O=C(c1cc(-c2cccs2)n[nH]1)N1CCN(S(=O)(=O)c2ccc(Cl)cc2)CC1", "values": [{"measurement": "Inhibition", "setting": "Plasmodium falciparum [1]", "value": 96, "unit": "%"}, {"measurement": "Inhibition", "setting": "Plasmodium falciparum [2]", "value": 95, "unit": "%"}, {"measurement": "Inhibition", "setting": "HepG2", "value": 0, "unit": "%"}]}, {"smiles": "O=C(Cn1c(CCc2cccc(F)c2F)nc(=O)c2ccccc21)N(Cc1ccc(-c2ccc(C(F)(F)F)cc2)cc1)C1CCN(C2=NCCS2)CC1.O=C(O)C(O)C(O)C(=O)O", "values": [{"measurement": "Inhibition", "setting": "Plasmodium falciparum [1]", "value": 81, "unit": "%"}, {"measurement": "Inhibition", "setting": "Plasmodium falciparum [2]", "value": 85, "unit": "%"}, {"measurement": "Inhibition", "setting": "HepG2", "value": 62, "unit": "%"}]}, {"smiles": "CCN1CCC(N(Cc2ccc(-c3ccc(C(F)(F)F)cc3)cc2)C(=O)Cn2c(CCc3cccc(F)c3F)cc(=O)c3c2CCC3)CC1.O=C(O)C(O)C(O)C(=O)O", "values": [{"measurement": "Inhibition", "setting": "Plasmodium falciparum [1]", "value": 89, "unit": "%"}, {"measurement": "Inhibition", "setting": "Plasmodium falciparum [2]", "value": 85, "unit": "%"}, {"measurement": "Inhibition", "setting": "HepG2", "value": 49, "unit": "%"}]}, {"smiles": "O=C(/C=C/c1ccc(Cl)c(Cl)c1)NCCCCCN1CCCN(C(=O)Nc2ccc(C(F)(F)F)cc2)CC1", "values": [{"measurement": "Inhibition", "setting": "Plasmodium falciparum [1]", "value": 100, "unit": "%"}, {"measurement": "Inhibition", "setting": "Plasmodium falciparum [2]", "value": 7, "unit": "%"}, {"measurement": "Inhibition", "setting": "HepG2", "value": 31, "unit": "%"}]}, {"smiles": "CCOc1ccc(-c2nonc2NC(=O)c2ccco2)cc1OCC", "values": [{"measurement": "Inhibition", "setting": "Plasmodium falciparum [1]", "value": 97, "unit": "%"}, {"measurement": "Inhibition", "setting": "Plasmodium falciparum [2]", "value": 77, "unit": "%"}, {"measurement": "Inhibition", "setting": "HepG2", "value": 3, "unit": "%"}]}, {"smiles": "COc1ccc(Nc2nccc(N3CCC(NC(=O)c4cccc(C#N)c4)C3)n2)cc1", "note": "(stereo not drawn)", "values": [{"measurement": "Inhibition", "setting": "Plasmodium falciparum [1]", "value": 92, "unit": "%"}, {"measurement": "Inhibition", "setting": "Plasmodium falciparum [2]", "value": 93, "unit": "%"}, {"measurement": "Inhibition", "setting": "HepG2", "value": 6, "unit": "%"}]}, {"smiles": "O=C(NCCCCN1CCC(c2c[nH]c3ccccc23)CC1)c1sc(-c2ccc(C(F)(F)F)cc2)nc1CO", "values": [{"measurement": "Inhibition", "setting": "Plasmodium falciparum [1]", "value": 94, "unit": "%"}, {"measurement": "Inhibition", "setting": "Plasmodium falciparum [2]", "value": 3, "unit": "%"}, {"measurement": "Inhibition", "setting": "HepG2", "value": 34, "unit": "%"}]}, {"smiles": "CC(C)CC1(C(=O)OC(C)(C)C)CC(C(=O)OC(C)(C)C)C(c2cccs2)N1C(=O)c1ccc(C(C)(C)C)cc1", "note": "(stereo not drawn)", "values": [{"measurement": "Inhibition", "setting": "Plasmodium falciparum [1]", "value": 100, "unit": "%"}, {"measurement": "Inhibition", "setting": "Plasmodium falciparum [2]", "value": 100, "unit": "%"}, {"measurement": "Inhibition", "setting": "HepG2", "value": 21, "unit": "%"}]}, {"smiles": "COc1ccc2[nH]ccc(=NN=Cc3cccnc3)c2c1", "values": [{"measurement": "Inhibition", "setting": "Plasmodium falciparum [1]", "value": 100, "unit": "%"}, {"measurement": "Inhibition", "setting": "Plasmodium falciparum [2]", "value": 84, "unit": "%"}, {"measurement": "Inhibition", "setting": "HepG2", "value": 0, "unit": "%"}]}, {"smiles": "CCCC(C)N(Cc1ccc(C(C)(C)C)cc1)C(=O)c1cccc(OC)c1", "note": "(stereo not drawn)", "values": [{"measurement": "Inhibition", "setting": "Plasmodium falciparum [1]", "value": 100, "unit": "%"}, {"measurement": "Inhibition", "setting": "Plasmodium falciparum [2]", "value": 89, "unit": "%"}, {"measurement": "Inhibition", "setting": "HepG2", "value": 9, "unit": "%"}]}, {"smiles": "C#CCCC(=O)Nc1cccc(-c2cccc(-c3nc4cc(C(F)(F)F)ccc4[nH]3)c2)c1", "values": [{"measurement": "Inhibition", "setting": "Plasmodium falciparum [1]", "value": 90, "unit": "%"}, {"measurement": "Inhibition", "setting": "Plasmodium falciparum [2]", "value": 45, "unit": "%"}, {"measurement": "Inhibition", "setting": "HepG2", "value": 14, "unit": "%"}]}, {"smiles": "CN(C)CCCn1cncc1-c1ccc2ncnc(Nc3ccc(OCc4ccccc4)cc3)c2c1", "values": [{"measurement": "Inhibition", "setting": "Plasmodium falciparum [1]", "value": 100, "unit": "%"}, {"measurement": "Inhibition", "setting": "Plasmodium falciparum [2]", "value": 100, "unit": "%"}, {"measurement": "Inhibition", "setting": "HepG2", "value": 37, "unit": "%"}]}, {"smiles": "CCN(CC)CCON=Cc1cc(C)c2[nH]c3ccc(OCc4ccccc4)cc3c2c1C", "values": [{"measurement": "Inhibition", "setting": "Plasmodium falciparum [1]", "value": 98, "unit": "%"}, {"measurement": "Inhibition", "setting": "Plasmodium falciparum [2]", "value": 29, "unit": "%"}, {"measurement": "Inhibition", "setting": "HepG2", "value": 29, "unit": "%"}]}, {"smiles": "Cc1cc(N/N=C/c2ccccc2[N+](=O)[O-])c2cc(F)ccc2n1", "values": [{"measurement": "Inhibition", "setting": "Plasmodium falciparum [1]", "value": 100, "unit": "%"}, {"measurement": "Inhibition", "setting": "Plasmodium falciparum [2]", "value": 100, "unit": "%"}, {"measurement": "Inhibition", "setting": "HepG2", "value": 18, "unit": "%"}]}, {"smiles": "CC(C)c1ccc(O)cc1Nc1ccnc2ccc(C(F)(F)F)cc12", "values": [{"measurement": "Inhibition", "setting": "Plasmodium falciparum [1]", "value": 97, "unit": "%"}, {"measurement": "Inhibition", "setting": "Plasmodium falciparum [2]", "value": 90, "unit": "%"}, {"measurement": "Inhibition", "setting": "HepG2", "value": 6, "unit": "%"}]}, {"smiles": "COc1ccc(NC(=O)[C@H](CC(C)C)Nc2cc(C)nc(NCc3ccccc3C)n2)cc1.O=C(O)C(F)(F)F", "values": [{"measurement": "Inhibition", "setting": "Plasmodium falciparum [1]", "value": 100, "unit": "%"}, {"measurement": "Inhibition", "setting": "Plasmodium falciparum [2]", "value": 78, "unit": "%"}, {"measurement": "Inhibition", "setting": "HepG2", "value": 12, "unit": "%"}]}]}
